{"source": "PubChem BioAssay (EPA / NIEHS)", "note": "Inconclusive results are not listed. Active and inactive are the calls of the source. How the source made its calls: active means hit-call score of the fitted dose curve at least 0.9, where 1 is the maximum; inconclusive means response in the unintended direction; inactive means score below 0.9."}
{"target": "Hepatocyte nuclear factor 4-alpha (Homo sapiens) (UniProt P41235)", "sequence (P41235 whole entry, looked up)": "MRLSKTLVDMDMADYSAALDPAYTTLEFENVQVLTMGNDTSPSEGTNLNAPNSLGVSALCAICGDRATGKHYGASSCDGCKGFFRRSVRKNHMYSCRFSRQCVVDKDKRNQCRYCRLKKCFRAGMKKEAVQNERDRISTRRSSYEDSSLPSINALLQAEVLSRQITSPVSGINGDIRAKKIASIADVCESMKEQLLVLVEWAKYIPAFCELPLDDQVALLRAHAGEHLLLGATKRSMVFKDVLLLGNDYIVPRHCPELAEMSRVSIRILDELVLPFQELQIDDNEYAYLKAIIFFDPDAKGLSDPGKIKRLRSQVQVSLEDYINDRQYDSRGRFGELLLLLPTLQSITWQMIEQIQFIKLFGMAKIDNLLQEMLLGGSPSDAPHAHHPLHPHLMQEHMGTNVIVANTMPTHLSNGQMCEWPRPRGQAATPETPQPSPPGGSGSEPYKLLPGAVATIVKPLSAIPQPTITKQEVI", "test": "ATG_HNF4a_TRANS: Attagene TRANS-FACTORIAL HepG2 Assay for human Hepatocyte Nuclear Factor 4 alpha (HNF4a) (AID 2282982)", "conditions": "HepG2 HNF4a transactivation reporter, mRNA readout", "method": "ATG_TRANS is a cell-based, multiplexed-readout assay that uses HepG2, a human liver cell line, with measurements taken at 24 hours after chemical dosing in a 24-well plate.ATG_HNF4a_TRANS is one of 30 assay component(s) measured or calculated from the ATG_TRANS assay. It is designed to make measurements of mRNA induction, a form of inducible reporter, as detected with fluorescence intensity signals by Reverse transcription polymerase chain reaction (RT-PCR) and Capillary electrophoresis technology.Data from the assay component ATG_HNF4a_TRANS was analyzed into 1 assay endpoint. This assay endpoint, ATG_HNF4a_TRANS, was analyzed in the positive analysis fitting direction relative to DMSO as the negative control and baseline of activity. Using a type of inducible reporter, measures of mRNA for gain-of-signal activity can be used to understand the reporter gene at the transcription factor-level as they relate to the gene HNF4A. Furthermore, this assay endpoint can be referred to as a primary readout, because this assay has produced multiple assay endpoints where this one serves a reporter gene function. To generalize the intended target to other relatable targets, this assay endpoint is annotated to the nuclear receptor intended target family, where the subfamily is orphan.\nHuman liver HepG2 cells are transiently transfected with multiple reporter transcription units (MRTUs) in 6-well plates using FuGene 6 reagent (Roche; 3 ml FuGene/1 mg DNA). The MRTU constructs are regulated by a cis-regulating element (promoter). […] A major difference between the CIS and TRANS system is that in CIS activities of endogenous TFs are measured, whereas the TRANS assay evaluates changes in activities of exogenous, chimeric NR-Gal4 proteins. […] At the end of 24 hour incubation, total RNA was isolated using TriZol reagent (Invitrogen). The isolated RNA is then reverse-transcribed using oligo(dT) primer and Mo-MLV reverse transcriptase (Invitrogen) with DNAse I (Ambion) treatment for 30 min. The one-tenth of the produced cDNA was amplified by PCR using Taq DNA polymerase (Invitrogen) and two reporter sequence-specific primers. The PCR products were fluorescently labeled by primer extension with 6-arboxyfluorescein (6-FAM) 5'-labeled reporter sequence-specific primer (2 min at 95 C, 20 s at 68 C and 10 min at 72 C) and these products were digested with 5U of HpaI (New England Biolabs) for 2h at 37 C. The fragments were purified using Qiaquick PCR columns (Qiagen), analyzed on an ABI 3130xL genetic analyzer (Applied Biosystems) with peak positions identified by using a set of X-rhodamine (ROX)-labeled MapMarker1000 molecular weight standards (BioVentures). The raw capillary electrophoresis data was processed using Attagraph software (Attagene)."}
{"smiles": "NNC(=O)c1cccc(C(=O)NN)c1", "outcome": "inactive"}
{"smiles": "O=C1C=CC(=O)O1", "outcome": "inactive"}
{"smiles": "CC(C)C(=O)C(C)C", "outcome": "inactive"}
{"smiles": "O=C(O)CCCCCCCCCC(=O)O", "outcome": "inactive"}
{"smiles": "[Cl][Nd]([Cl])[Cl]", "outcome": "inactive"}
{"smiles": "CCOC(=O)CC", "outcome": "inactive"}
{"smiles": "O=C(C(Cl)Cl)N1CCOC12CCCCC2", "outcome": "inactive"}
{"smiles": "Cn1c(=O)[nH]c2ncn(C)c2c1=O", "outcome": "inactive"}
{"smiles": "CCOc1nc(F)cc2nc(S(=O)(=O)Nc3c(Cl)cccc3C(=O)OC)nn12", "outcome": "inactive"}
{"smiles": "CC(=O)Nc1ccc2c(c1)Cc1cc(NC(C)=O)ccc1-2", "outcome": "inactive"}
{"smiles": "CCN(CC#N)c1cccc(C)c1", "outcome": "inactive"}
{"smiles": "Cc1cccc(N)n1", "outcome": "inactive"}
{"smiles": "CCC(=O)Oc1ccc(/C(CC)=C(\\CC)c2ccc(OC(=O)CC)cc2)cc1", "outcome": "inactive"}
{"smiles": "N=c1ccn2c(n1)O[C@H]1[C@H](O)[C@@H](CO)O[C@H]12", "outcome": "inactive"}
{"smiles": "Nc1ccc(N)c(Cl)c1", "outcome": "inactive"}
{"smiles": "O=P(O)(O)Oc1ccccc1", "outcome": "inactive"}
{"smiles": "O=S1(=O)OC(c2ccc(O)cc2)(c2ccc(O)cc2)c2ccccc21", "outcome": "inactive"}
{"smiles": "CCC(CC)C(=O)O", "outcome": "inactive"}
{"smiles": "O=C(c1ccccc1)C1CCC1", "outcome": "inactive"}
{"smiles": "COCc1c(C(C)C)nc(C(C)C)c(/C=C/[C@@H](O)C[C@@H](O)CC(=O)O)c1-c1ccc(F)cc1", "outcome": "inactive"}
{"smiles": "Cc1cccc(N(C)C(=S)Oc2ccc3ccccc3c2)c1", "outcome": "inactive"}
{"smiles": "CCCCNc1ccc(NCCCC)c2c1C(=O)c1ccccc1C2=O", "outcome": "inactive"}
{"smiles": "CC(=O)OCc1ccco1", "outcome": "inactive"}
{"smiles": "CC(C)(C)c1ccc(OC(=O)c2ccccc2O)cc1", "outcome": "inactive"}
{"smiles": "C=C(C)C(=O)OCCO", "outcome": "inactive"}
{"smiles": "O=c1cc[nH]c(=S)[nH]1", "outcome": "inactive"}
{"smiles": "CC1(C)S[C@@H]2[C@H](NC(=O)COc3ccccc3)C(=O)N2[C@H]1C(=O)O", "outcome": "inactive"}
{"smiles": "CCCCCCCC[N+](C)(CCCCCCCC)CCCCCCCC", "outcome": "inactive"}
{"smiles": "Nc1nc2ccccc2[nH]1", "outcome": "inactive"}
{"smiles": "Cc1cc(C)c(C)cc1C", "outcome": "inactive"}
{"smiles": "CC(=O)NS(=O)(=O)c1ccc(N)cc1", "outcome": "inactive"}
{"smiles": "COc1c2ccoc2cc2oc(=O)ccc12", "outcome": "inactive"}
{"smiles": "CC(C)(C)c1n[nH]c(=O)n(N)c1=O", "outcome": "inactive"}
{"smiles": "O=C(c1ccccc1)c1ccc(O)c(O)c1O", "outcome": "inactive"}
{"smiles": "C1=Cc2ccccc2C1", "outcome": "inactive"}
{"smiles": "S=C(NC1CCCCC1)NC1CCCCC1", "outcome": "inactive"}
{"smiles": "CC(C)(C)C1CCCCC1=O", "note": "(stereo not given)", "outcome": "inactive"}
{"smiles": "O=C1c2ccccc2C(=O)C1c1nc2ccccc2c(Br)c1O", "outcome": "inactive"}
{"smiles": "Cc1cc(O)c(Cl)c(C)c1Cl", "outcome": "inactive"}
{"smiles": "COC(=O)/C=C/C(C)=C\\C=C\\C(C)=C\\C=C\\C=C(C)\\C=C\\C=C(C)\\C=C\\C(=O)O", "outcome": "inactive"}
